This passage reports composite z-score and z-score results from PubChem BioAssay.

Calls of active or inactive are those of the source.

The target of the first test is Torsin-1A-interacting protein 2 (Homo sapiens) (UniProt Q8NFQ8). Description: LULL1 binders on small-molecule microarray, primary screen, cell lysate, human LULL1 lysate, 635/667 nm fluorescence (AID 1092).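 Note: probe is lysate of COS7 cells overexpressing human LULL1; score merges per-feature 667 nm fluorescence with signal-to-noise.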 As to conditions: hLULL1 lysate binding, 635 nm fluorescence, higher = more signal.
Chain of Torsin-1A-interacting protein 2 (Homo sapiens) (Q8NFQ8 whole entry, looked up): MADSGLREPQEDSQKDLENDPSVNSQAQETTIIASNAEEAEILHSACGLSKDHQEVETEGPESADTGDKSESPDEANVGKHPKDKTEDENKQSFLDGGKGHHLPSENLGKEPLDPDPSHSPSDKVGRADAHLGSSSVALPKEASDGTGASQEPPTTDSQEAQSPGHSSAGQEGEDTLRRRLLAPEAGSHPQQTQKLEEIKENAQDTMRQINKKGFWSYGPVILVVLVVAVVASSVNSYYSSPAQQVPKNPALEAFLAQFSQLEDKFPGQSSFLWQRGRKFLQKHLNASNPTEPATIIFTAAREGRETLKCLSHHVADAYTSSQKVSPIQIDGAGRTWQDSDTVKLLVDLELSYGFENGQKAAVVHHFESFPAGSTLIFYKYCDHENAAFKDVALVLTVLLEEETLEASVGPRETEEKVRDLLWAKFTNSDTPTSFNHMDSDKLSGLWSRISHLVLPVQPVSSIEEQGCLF
As to `CC(C)NC(=O)[C@@]1(c2ccc([N+](=O)[O-])cc2)CC(=O)N(C2CCCCC2)[C@@H]1c1ccc(CO)cc1`, the composite z-score worked out at 2.85.
Regarding `CC1CC/C=C\[C@H]2OC34C=CCN(c5ccc(Cl)cc5)C(=O)[C@H]3N(C(C)CO)C(=O)[C@]4(C)C2C(=O)O1` (stereo not given in full), the composite z-score was -1.05.
Compound `COc1cc2c(cc1O)C(C1CC1)N(Cc1cccc(OC(F)(F)F)c1)CC2` (stereo not given) gave a composite z-score of 1.88.
Same read-out and setting: the value for `CC(c1ccccc1)C(O)C1C=CC2C(=O)N(C)C(=O)C2N1Nc1ccccc1` (stereo not given) was 2.99; that for `CCOC(=O)C1=CC[C@@H](c2ccccc2F)N(S(=O)(=O)c2ccc(C)cc2)[C@H]1c1ccccc1` was 2.72.

Test system in a further test: not listed separately
Put plainly: E. coli growth modulation, two-sided OD650, primary screen, E. coli filamentation project, strain DRC41, 24 h (AID 1093).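 Note: MC1000 strain lacking acrAB efflux and sulA so SOS filamentation is blocked; test concentration not given here.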 As to conditions: OD650, 24 h, higher = more signal, called active from +8 up or from −8 down.
For the compound `CC1CC/C=C\[C@H]2OC34C=CCN(C(C)(C)C)C(=O)[C@H]3N(CCCCCO)C(=O)[C@@H]4C2C(=O)O1` (stereo not given in full), the z-score was -0.129 (inactive).
Regarding `COc1cc(NN2C(C(O)c3cc(OC)c(OC)c(OC)c3)C=CC3C(=O)N(C)C(=O)C32)cc(OC)c1OC` (stereo not given), the z-score is -0.678 (inactive).
On the same count and under the same terms, the value for `[N-]=[N+]=NCc1ccccc1[C@H]1OC(c2ccc(OCCCO)cc2)=N[C@@]1(Cc1ccccc1N=[N+]=[N-])C(=O)NCC(O)CO` (stereo not given in full) was -0.221 (inactive).
The same measure, in the same setting: the value for `C=C(COC)/C(=C/C[C@H](OC(=O)c1ccncc1)c1ccccc1OCCO)c1cc(C(=O)OC)ccc1OC` was 0.0572 (inactive); that for `CC(C)=C1C(=O)C(c2ccccc2)=C2CN3C(=O)N(CCc4ccccc4)C(=O)[C@]3(Cc3ccc(C(F)(F)F)cc3)[C@H]21` was -1.48 (inactive); that for `NCCCCCCNC(=O)[C@@H]1C[C@@H]2C(=O)N[C@@H](CCCCN)C(=O)N2[C@@H]1c1ccc(O)cc1` was 0.445 (inactive).
Still for that read-out and setting: for `CC(C)[Si](C#CCCCC#N)(O[C@H](c1ccccc1)c1cn(Cc2ccccc2)nn1)C(C)C` the value was 1.84 (inactive); for `CC(C)c1ccc(NN2C(C(O)c3ccc(C#N)cc3)C=CC3C(=O)N(c4ccccc4)C(=O)C32)cc1` (stereo not given), -1.27 (inactive).
As to `COC(=O)[C@]1(CCS(=O)(=O)c2ccccc2)N=C(c2ccc(OCCCO)cc2)O[C@@H]1c1ccccc1N=[N+]=[N-]`, the z-score is -1.29 (inactive).
With `C=C[C@H](C)[C@H](OC(=O)Nc1ccc(SC)cc1)c1ccc(OCCO)cc1`, the z-score was 0.938 (inactive).
With `Cc1ccc(S[C@]2(C(=O)NCC(F)(F)F)CC(=O)N(Cc3cc(C(F)(F)F)cc(C(F)(F)F)c3)[C@@H]2c2ccc(CO)cc2)cc1`, the z-score is -0.002 (inactive).
As for `O=C1OCCC=C[C@H]2OC34C=CCN(c5ccc6ccccc6c5)C(=O)[C@H]3N(CCCO)C(=O)[C@@H]4C12` (stereo not given in full), the z-score is 0.843 (inactive).
Turning to `O=C1O[C@H](c2ccccc2)[C@H](c2ccccc2)N2[C@H]1[C@@H](C(=O)O)[C@]1(C(=O)Nc3ccc(C#CCCO)cc31)[C@H]2c1ccccc1OCCO`, the z-score is 0.18 (inactive).
For `COC(=O)[C@@]1(Cc2ccc(F)cc2)[C@H]2c3cc(C(=O)N4CCCC4)n(CCc4c[nH]c5ccccc45)c3C[C@H]2CN1C(=O)c1ccccc1`, the z-score is -1.3 (inactive).
Consider `[N-]=[N+]=Nc1ccccc1C[C@]1(C(=O)N2CCOCC2)COC(c2ccc(OCCCO)cc2)=N1`, for which the z-score is 1.91 (inactive).
As for `C=CCN1C(=O)[C@]2(CCC(=O)OC(C)(C)C)N=C(c3ccc(OCCCO)cc3)O[C@@H]2c2ccccc21`, the z-score was 1.06 (inactive).
On to `O=C1OCCC=C[C@H]2OC34C=CCN(Cn5nnc6ccccc65)C(=O)[C@H]3N(CCCO)C(=O)[C@@H]4C12` (stereo not given in full), for which the z-score is 1.81 (inactive).
Regarding `COCCOC(=O)N1C(=O)[C@@]2(c3ccccc31)[C@H](c1ccc(O)cc1)N1[C@H](c3ccccc3)[C@H](c3ccccc3)OC(=O)[C@H]1[C@@H]2C(=O)N1CCN(c2ncccn2)CC1`, the z-score is 1.05 (inactive).
Still for that read-out and setting: the value for `Cc1ccc(S[C@]2(C(=O)NCC(F)(F)F)CC(=O)N(Cc3cc(C(F)(F)F)cc(C(F)(F)F)c3)[C@@H]2c2ccc(CO)cc2I)cc1` was -0.3 (inactive).
For `C#CCN([C@@H](Cc1ccccc1)C(=O)OC)[C@@H](/C=C/C1CC1)[C@H](O)Cc1ccccc1`, the z-score was -0.807 (inactive).
On the same count and under the same terms, for `CC(C)C(CO)N1C(=O)[C@@H]2[C@H]3C(=O)OCC=C[C@H]3OC23C=CCN(c2ccc(Cl)cc2)C(=O)[C@@H]13` (stereo not given in full) the value was 0.669 (inactive).
On to `COC(=O)[C@@]1(Cc2ccc(F)cc2)[C@H]2c3cc(C(=O)N4CCCC4)n(Cc4ccc(C)c(F)c4F)c3C[C@H]2CN1C(=O)c1ccccc1`, for which the z-score is -0.477 (inactive).
Still for that read-out and setting: for `COc1ccccc1CN1C(=O)c2ccccc2[C@](Cc2ccccc2I)(C(=O)O)[C@@H]1c1ccc(CO)cc1` the value was 1.28 (inactive).
Same read-out and setting: the value for `COc1ccc([C@H]2OC[C@@H]3C[C@H](Cc4ccccc4)C(=O)N32)cc1` was -0.238 (inactive); that for `COCCOC(=O)N1C(=O)[C@@]2(c3cc(C#CC4(O)CCCCCC4)ccc31)[C@H](c1ccc(O)cc1)N1[C@H](c3ccccc3)[C@H](c3ccccc3)OC(=O)[C@H]1[C@@H]2C(=O)N1CCN(c2ncccn2)CC1` was -0.321 (inactive).
Same read-out and setting: the value for `CCCC1(C(=O)OC)C=C2C(=C(C)C(=O)C2C)CN1` (stereo not given) was -0.827 (inactive); that for `COc1cc(NN2C(C(O)c3ccco3)C=CC3C(=O)N(C)C(=O)C32)cc(OC)c1OC` (stereo not given) was -1.87 (inactive); that for `CCCNC(=O)[C@@H]1c2ccccc2C(=O)N(Cc2ccc(OC(F)(F)F)cc2)[C@H]1c1ccc(CO)cc1` was 0.937 (inactive).
For the compound `C=CC[C@@H](OC(=O)Nc1ccc(OC)cc1)c1ccc(O)c(F)c1`, the z-score was 0.92 (inactive).
Regarding `CCCC[C@@H](O)C1=C(COC)C[C@H]2C(=O)N(Cc3ccccc3)C(=O)[C@H]2[C@H]1CO`, the z-score was 0.649 (inactive).
The same measure, in the same setting: for `CC(C)NC(=O)[C@@]1(c2ccc([N+](=O)[O-])cc2)CC(=O)N(C2CCCCC2)[C@@H]1c1ccc(CO)cc1` the value was 1.07 (inactive); for `CC1CC/C=C\[C@H]2OC34C=CCN(c5ccc(Cl)cc5)C(=O)[C@H]3N(C(C)CO)C(=O)[C@]4(C)C2C(=O)O1` (stereo not given in full), 0.108 (inactive).
Same read-out and setting: for `COc1cc2c(cc1O)C(C1CC1)N(Cc1cccc(OC(F)(F)F)c1)CC2` (stereo not given) the value was 0.394 (inactive).
As to `CC(c1ccccc1)C(O)C1C=CC2C(=O)N(C)C(=O)C2N1Nc1ccccc1` (stereo not given), the z-score was -0.689 (inactive).
Same read-out and setting: for `CCOC(=O)C1=CC[C@@H](c2ccccc2F)N(S(=O)(=O)c2ccc(C)cc2)[C@H]1c1ccccc1` the value was -0.818 (inactive).
